In PubChem BioAssay AID1159580 (chemical genetic matrix, 2015):
The whole screen tested about 5,500 compounds, of which about 2,000 (36%) were called active. Not shown: some 18% with an inconclusive outcome. Rule as the data show it: active = normalized growth mostly below about 0.91 (no sharp cut-off); inconclusive = no clear call, values can overlap the other calls; inactive = mostly above about 0.92. The list shows a part of the results.

Experiment: chemical genetic growth profiling, strain panel (AID 1159580);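 also: tested at 20 µM; growth read once vehicle control cultures reached saturation at 30 °C; 1 = growth at the plate median or of vehicle wells; lower values mean less growth of the strain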
Conditions: S. cerevisiae deletion strains, growth OD

Measured: normalized growth

Cc1ccc(N=CN(C)C=Nc2ccc(C)cc2C)c(C)c1
inactive: locus YAL021C, strain ccr4, active compounds read low 0.944 | locus YAL026C, strain drs2, active compounds read low 0.962 | locus YAL030W, strain snc1, active compounds read low 0.984 | locus YBL061C, strain skt5, active compounds read low 0.986 | locus YBR009C, strain hhf1, active compounds read low 0.926 | locus YBR023C, strain chs3, active compounds read low 1 | locus YBR171W, strain sec66, active compounds read low 0.971 | locus YBR231C, strain swc5, active compounds read low 1 | locus YBR279W, strain paf1, active compounds read low 0.983 | locus YCL011C, strain gbp2, active compounds read low 0.965 | locus YCL016C, strain dcc1, active compounds read low 0.971 | locus YCL061C, strain MRC1, active compounds read low 0.952 | locus YCL069W, strain vba3, active compounds read low 0.979 | locus YCR088W, strain abp1, active compounds read low 0.99 | locus YDL005C, strain med2, active compounds read low 0.987 | locus YDL040C, strain nat1, active compounds read low 0.987 | locus YDR001C, strain nth1, active compounds read low 0.979 | locus YDR069C, strain doa4, active compounds read low 0.969 | locus YDR137W, strain rgp1, active compounds read low 0.981 | locus YDR159W, strain sac3, active compounds read low 0.974 | locus YDR195W, strain ref2 1.03 | locus YDR297W, strain sur2, active compounds read low 0.977 | locus YDR334W, strain swr1, active compounds read low 0.987 | locus YDR335W, strain msn5, active compounds read low 0.966 | locus YDR392W, strain spt3, active compounds read low 0.925 | locus YEL003W, strain gim4, active compounds read low 0.957 | locus YEL037C, strain rad23, active compounds read low 0.98 | locus YEL061C, strain CIN8 (second series), active compounds read low 0.986 | locus YER015W, strain faa2, active compounds read low 0.972 | locus YER016W, strain bim1, active compounds read low 0.975 | locus YER111C, strain swi4, active compounds read low 0.955 | locus YER155C, strain BEM2 (second series), active compounds read low 1.01 | locus YFR010W, strain ubp6, active compounds read low 0.987 | locus YGL167C, strain pmr1, active compounds read low 0.98 | locus YGL173C, strain kem1, active compounds read low 0.962 | locus YGL227W, strain vid30, active compounds read low 0.988 | locus YGL240W, strain doc1, active compounds read low 0.969 | locus YGL253W, strain hxk2, active compounds read low 0.979 | locus YHR013C, strain ard1, active compounds read low 0.943 | locus YHR027C, strain rpn1, active compounds read low 0.975 | locus YHR030C, strain SLT2, active compounds read low 0.999 | locus YHR079C, strain IRE1, active compounds read low 1.01 | locus YHR142W, strain chs7, active compounds read low 0.957 | locus YJL092W, strain hpr5, active compounds read low 0.978 | locus YJL095W, strain BCK1 (second series), active compounds read low 0.978 | locus YJL095W, strain BCK1, active compounds read low 0.962 | locus YJL115W, strain asf1, active compounds read low 0.966 | locus YJL129C, strain trk1, active compounds read low 0.976 | locus YJL154C, strain vps35, active compounds read low 0.987 | locus YJL164C, strain tpk1, active compounds read low 0.97 | locus YJL166W, strain qcr8, active compounds read low 0.974 | locus YJR066W, strain TOR1, active compounds read low 0.962 | locus YKL160W, strain elf1, active compounds read low 0.989 | locus YKR026C, strain gcn3, active compounds read low 0.989 | locus YKR091W, strain srl3, active compounds read low 0.983 | locus YLL001W, strain dnm1, active compounds read low 0.998 | locus YLL026W, active compounds read low 0.996 | locus YLL041C, strain sdh2, active compounds read low 0.98 | locus YLR027C, strain aat2, active compounds read low 0.98 | locus YLR113W, strain HOG1, active compounds read low 0.988 | locus YLR221C, strain rsa3, active compounds read low 0.941 | locus YLR258W, strain gsy2, active compounds read low 0.98 | locus YLR262C, strain YPT6 (second series), active compounds read low 0.962 | locus YLR320W, strain mms22, active compounds read low 0.969 | locus YLR342W, strain FKS1, active compounds read low 0.985 | locus YLR357W, strain rsc2, active compounds read low 0.898 | locus YLR370C, strain arc18, active compounds read low 0.985 | locus YLR384C, strain iki3, active compounds read low 0.993 | locus YML120C, strain ndi1, active compounds read low 0.975 | locus YMR058W, strain fet3, active compounds read low 0.972 | locus YMR125W, strain sto1, active compounds read low 1 | locus YMR129W, active compounds read low 0.97 | locus YMR205C, strain PFK2, active compounds read low 0.998 | locus YMR231W, strain pep5, active compounds read low 0.995 | locus YNL071W, strain lat1, active compounds read low 0.978 | locus YNL183C, strain NPR1, active compounds read low 0.976 | locus YNL209W, strain ssb2, active compounds read low 0.978 | locus YNL248C, strain rpa49, active compounds read low 0.905 | locus YNL322C, strain KRE1 (second series), active compounds read low 0.967 | locus YNR049C, strain mso1, active compounds read low 0.948 | locus YOR001W, strain rrp6, active compounds read low 0.984 | locus YOR070C, strain gyp1, active compounds read low 0.975 | locus YOR080W, strain dia2, active compounds read low 0.973 | locus YOR083W, strain WHI5, active compounds read low 0.983 | locus YOR106W, strain vam3, active compounds read low 0.95 | locus YOR231W, strain MKK1, active compounds read low 0.994 | locus YOR265W, strain rbl2, active compounds read low 0.991 | locus YOR270C, strain vph1, active compounds read low 0.837 | locus YOR290C, strain snf2, active compounds read low 0.949 | locus YPL051W, strain arl3, active compounds read low 0.965 | locus YPL078C, strain atp4, active compounds read low 0.97 | locus YPL106C, strain sse1, active compounds read low 0.948 | locus YPL240C, strain hsp82, active compounds read low 0.994 | locus YPL256C, strain CLN2, active compounds read low 1.01
